# According to PubChem BioAssay AID1347170 (National Center for Advancing Translational Sciences (NCATS), 2019):
# Inconclusive results are not listed. A number with no mark means an inactive call. The source made the active and inactive calls. Calls come from the whole dose curve; as a rule, active = well fitted cell-killing curve with a large enough effect; inconclusive = small, poorly fitted or top-dose-only effect, or another doubt; inactive = flat fitted curve, though single readings scatter.
# Experiment: Vero cells viability counterscreen for qRT-PCR qHTS assay of selected Zika virus inhibitors
# Settings: CellTiter-Glo ATP luminescence, 24 h; series mostly up to 41.8 µM; activity change, negative = cytotoxicity: at the top concentration
# Excerpt: Assay Submitters (PI): Avindra Nath, Ph.D., National Institute of Neurological Disorders and Stroke (NINDS), Bethesda, MD Radhakrishnan Padmanabhan, Ph.D., Georgetown University (GU), Washington D.C. Zika Virus causes congenital defects, including microcephaly and is associated with Guillain-Barre syndrome, eningoencephalitis and myelitis in infected adult. […] Using a target-based approach, we hope to establish a screening paradigm to uncover novel, cell-active NS2B-NS3 protease (Zika Virus) specific inhibitors from NCATS' collection of small molecules using qHTS. […] Four assay panel was created to identify potential Zika Virus inhibitors. Namely, (1) GU unlinked NS2B-NS3 AMC tagged protease qHTS, (2) GU unlinked NS2B-NS3 Rhodamine tagged protease qHTS, (3) NINDS linked NS2B-NS3 AMC tagged protease qHTS, (4) NINDS linked NS2B-NS3 Rhodamine tagged protease qHTS. Inhibitors of the Zika virus primary screens are confirmed using qRT-PCR secondary assays, mCherry orthogonal assay, and Vero cells viability counterscreen. Cytotoxic compounds identified in the Vero cell viability counterscreen were excluded from the list of potential Zika virus inhibitors. Early Translation Branch (ETB) National Center for Advancing Translational Sciences (NCATS), Rockville, MD National Institute of Health (NIH), Bethesda, Maryland
# Vero Cell Viability Assay: Vero cell cytotoxicity was determined using a luminescent readout with CellTiter Glo reagent (Promega, Madison, WI), which is based on measuring the ATP content within cells. Briefly, 4 uL of Vero cells at 2.5 x 10^5 cells/mL in DMEM containing 4% FBS were dispensed into 1536-well solid bottom tissue treated white plate using a Multidrop Combi dispenser (Thermo Scientific). Plates were incubated at 37 degrees C, 95% humidity, and 5% CO2 overnight to allow for cell attachment. Compounds were dissolved in DMSO at different concentrations and transferred via pintool (Wako Automation), for a final concentration of 57 uM - 0.029 uM. Plates were again incubated for 24 hours, followed by a 2 uL addition of CellTiter Glo. Finally, plates were incubated for 30 minutes at 37 degrees C and 5% CO2 before being read on a ViewLux (Perkin Elmer) for luminescence.
Structure (SMILES),"activity change, negative = cytotoxicity",Potency
CCOC(=O)c1ccc(N2C(=O)c3n[nH]c(-c4cccs4)c3C2c2ccc(C(C)(C)C)cc2)cc1 (stereo not drawn),-6.72% [at 31.5 µM],–
CC(C)=CCc1c2c(c3occ(-c4ccc(O)c(O)c4)c(=O)c3c1O)C=CC(C)(C)O2,–,8.91 µM (active)
Cc1nc(C2CCCCC2)c(-c2ccc(S(N)(=O)=O)c(F)c2)o1,1.12%,–
Cc1ccc2nc(NS(=O)(=O)c3ccc(Cl)cc3)c(Nc3ccc(C(=O)O)cc3)nc2c1,-1.12%,–
Oc1c(Cl)cc(Cl)c(Cl)c1Cc1c(O)c(Cl)cc(Cl)c1Cl,–,35.5 µM (active)
O=C(O)Cc1cccc(OCCCN(Cc2cccc(C(F)(F)F)c2Cl)CC(c2ccccc2)c2ccccc2)c1,-4.01%,–
CN(Cc1ccc(C(=O)O)cc1)c1ccc(OCc2c(-c3c(Cl)cccc3Cl)noc2C2CC2)nc1C(F)(F)F,13.2%,–
COc1cc(/C=C(\C#N)C(=O)Nc2nnc(C(F)(F)F)s2)ccc1OCc1ccc(C(F)(F)F)cc1C(F)(F)F,3.82%,–
COc1cccc(-n2nc(C(=O)O)cc2-c2ccc(C3CCCCC3)c(Cl)c2)c1,-0.0617% [at 31.5 µM],–
CCc1oc2ccccc2c1C(=O)c1cc(Br)c(O)c(Br)c1,-18%,–
CN(C)[C@@H]1C(=O)C(C(N)=O)=C(O)[C@@]2(O)C(=O)C3=C(O)c4c(O)cccc4C[C@H]3C[C@@H]12,-8.19%,–
O=C1NC(=O)/C(=C/c2cccc(C(F)(F)F)c2)S1,-7.2%,–
O=C(O)c1ccc(CCCc2ccc(OCCc3ccc(F)cc3)cc2)o1,12.6% [at 31.5 µM],–
CCOc1ccc(-c2cc(NC(=O)c3c(F)cccc3F)c(C(=O)O)s2)cc1,1.74%,–
CN(CC(=O)N(Cc1ccc(C2CCCCC2)cc1)c1ccc(C(=O)O)cc1)S(=O)(=O)c1c(F)c(F)c(F)c(F)c1F,–,7.94 µM (active)
CO[C@H]1C[C@@H](O[C@@H]2/C(C)=C/C[C@@H]3C[C@@H](C[C@]4(CC[C@H](C)[C@@H](C5CCCCC5)O4)O3)OC(=O)[C@@H]3C=C(C)/C(=N/O)[C@H]4OC/C(=C\C=C\[C@@H]2C)[C@]43O)O[C@@H](C)[C@H]1O,–,25.1 µM (active)
CCOc1c2c(c(OCC)c3ccccc13)C(=O)N(c1ccc(CC(=O)NS(=O)(=O)c3ccccc3)cc1)C2,1.74%,–

Structure (SMILES),"activity change, negative = cytotoxicity",Potency
O=C(O)c1ccc(S(=O)(=O)N(Cc2ccc(OC(F)(F)F)cc2)c2ncc(C(F)(F)F)cc2Cl)cc1,-6.33%,–
Cc1cc(C(C#N)c2ccc(Cl)cc2)c(Cl)cc1NC(=O)c1cc(I)cc(I)c1O (stereo not drawn),–,31.6 µM (active)
CC1(C)CCC(C)(C)c2cc3c(cc21)Sc1ccccc1N=C3c1ccc(C(=O)O)cc1,-1.86%,–
CC(C)=CCCC1(C)C=Cc2c(O)c3c(c(CC=C(C)C)c2O1)OC12C(=CCCC1C(C)(C)O[C@@]2(C/C=C(\C)C(=O)O)C(=O)O)C3=O (stereo partly drawn),0.248%,–
COc1cnc(-c2ccc(Cn3c(CC(C)(C)C(=O)O)c(SC(C)(C)C)c4cc(OC[C@@H]5Cc6ccccc6N5C(C)=O)ccc43)cc2)nc1,0.74% [at 31.5 µM],–
CC(C)(O)c1ccccc1CC[C@@H](SCC1(CC(=O)O)CC1)c1cccc(/C=C/c2ccc3ccc(Cl)cc3n2)c1,0%,–
N#CC(c1ccc(Cl)cc1)c1c(Cl)cc(-n2ncc(=O)[nH]c2=O)cc1Cl (stereo not drawn),-5.71%,–
O=C(Nc1ccc([N+](=O)[O-])cc1Cl)c1cc(Cl)ccc1O,–,inactive
O=C(O)Cc1cc(I)c(Oc2ccc(O)c(I)c2)c(I)c1,-1.74%,–
Cc1cc(C)cc(C(=O)N(C)[C@H](Cc2ccc(-c3ccccc3)cc2)C(=O)N[C@@H](Cc2c[nH]c3ccccc23)C(=O)O)c1,0.744%,–
Cc1cccc(C)c1NS(=O)(=O)c1ccc(NS(=O)(=O)c2ccc3c(c2)OCCO3)cc1,-20.5%,–
CCOC(=O)c1ccc(N2C(=O)c3n[nH]c(-c4cccs4)c3C2c2ccc(Cl)cc2Cl)cc1 (stereo not drawn),–,25.1 µM (active)
COc1cc(C)c(C(=O)OC2C(C)OC(OC3CCC(C)C4C3C=C(C)C3/C(C)=C\CC/C(C)=C/C5(C)C=C(C(=O)O)C(C)CC56OC(=O)/C(=C(\O)C34C)C6=O)C(O)C2O)c(OC)c1 (stereo not drawn),3.72% [at 10.4 µM],–
CC(Oc1ccccc1)C(=O)Nc1ccc(C(=O)OCc2cc(=O)n3nc(C4CC4)sc3n2)cc1 (stereo not drawn),-16.1%,–
O=C(O)C1(Cc2cccc(Nc3nccs3)n2)CCC(Oc2cccc(Cl)c2F)CC1 (stereo not drawn),-0.248%,–
O=C(O)CC1CCC(c2ccc(-c3ccc(Nc4ccc(C(F)(F)F)nc4)cn3)cc2)CC1 (stereo not drawn),1.67% [at 31.5 µM],–
